This note sets out measurements from the supplement of paper PMC6555819.

One assay deals with PPARg:RXRa DBDmut IVT, anti-RXR (DBD mutation: RXRa K156A/R161A, NR concentration 270 nM, RXRa partner concentration 90 nM). The experiment in a line: PBM binding z-score (relative to random genomic background probes); higher = stronger binding; sequences stand for … in GC…GCGATTGACAGCGTAGAATGAAGG
Summed up:
(§1)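 Antibodies against each partner of ligand-free nuclear receptor dimers (one per run) detected binding on custom Agilent 4×180K protein-binding microarrays after 1 h incubation. The double-stranded probes had 34-nt variable regions carrying direct-repeat seeds, single-nucleotide variants, half-site ablations and random human genomic background sequences. Binding z-scores, from regression-normalized fluorescence, use the random background probes as reference.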
GCGACTGGGGCATCAGCAGGTTACGATAACTTAA registered a PBM binding z-score of 3.75.
Still for that read-out and setting: in the case of GATACAGGGTCAAGACCAGAGTACGCGTATTGAT it was 1.96.
Still for that read-out and setting: the figure for TCTTGTAGATCAGCAGGTAAAGAAAGCTGGCCAA is 1.27; for GGATCGAGGGCAAGTTGATAGCAGAGTTTGATGG it is 3.34; for ACTGACAGGTGAGTGAAGGTAACTCAGCTGGACG it is 0.237.
As to CGTCCAGGGTCAGAGAGGTCAGTGAATGCCGAGT, the PBM binding z-score worked out at 1.59.
In turn, TAGCCTAGGTCGTGCGGGCCAGTATAGTGTCGGC had a PBM binding z-score of -0.622.
Same read-out and setting: the figure for TCTGCTAGGTCAGTAGGTCAGCTAACGAGCTGCC is 4.75; for CGAACTATGTCAGAACAGGACAGTGAAGGATGAT it is 1.99; for TGAATGAGGTTATAAGATCAGCGAACGTTGCAAA it is 1.18.
The sequence GCTTACGGGTCAAAGATTATAGCATGAATAGAAT showed a PBM binding z-score of 3.85.
On the same count and under the same terms, in the case of AGAACGAGGGCAAGCTGAGTTGATAGCAGAGTAG it was 3.94; in that of CGAACGAGGGCATGAGTGGATAGCAAATGCCGAT, 2.74; in that of CTCGCAAGGTCGTGCTCAGGTGAGTATACCAAAC, 0.0828.
The same measure, in the same setting: in the case of TAAGACAGGTGAAGGTAACTCAGGTACGCAGTCG it was 0.644; in that of TGATATAGGTAAAGGTGAAAGTCGAACGATATGA, 4.83; in that of ATCTCTAGGTAAAGATAGTTCACTGAATGCAAAT, 2.05.
On the same count and under the same terms, the figure for CCGTACGGGTCACGAGGTTATAGCACGACGAGCG is 2.29; for CCTACTGGGCCAAAGGTCATTCATTCCAATGCTC it is 5.26; for TGTCAAAGTTCAAAGGAAACGTAAGTATCCACAC it is -0.506.
Sequence CTCGAAAGGTCGGTTGAGGTGAGAATACGGATAA displayed a PBM binding z-score of -0.0519.
As to CCAGACAGGTGAAAGTTAACTCAGTCTGGTACGC, the PBM binding z-score worked out at 1.64.
Still for that read-out and setting: in the case of GATACAGGGTCAAGGCCAGACTACGCGTATTGAT it was 2.8.
In turn, CCAGACAGGTGAGAAGGTAACTGAGCCTCGATTA displayed a PBM binding z-score of 0.955.
Same read-out and setting: in the case of ATCGAAAGATCGACGAGGTGAGTATACACCGTTT it was -0.646; in that of CCTACTGGGCCATCAGGTCATTGACATCAACGTT, 4.78; in that of GCGACTGGGGCAAAGCCGGTTACCATAAGGTTGG, 3.46.
The same measure, in the same setting: the figure for CCGACTGGGGCAGAACGGTTACCATACCATCCGG is 1.2.
The same measure, in the same setting: the figure for ACTAGCAGGCCAAGTTTGGGTCACTCACACAAAG is 0.874; for GCGAGCAGGCCATTTGGGTCACTCAATGACGGGC it is 0.844.
AATACAGGGTCACTAGGCCAGAATAGGTACGAAT yielded a PBM binding z-score of 3.44.
GCGACTGGGGCATCAGCAGTTTACCATAACTTAA had a PBM binding z-score of 3.71.
Still for that read-out and setting: in the case of TCTGCTAGGTCAATGATGGTCAGCTAATCTGCTA it was 3.8; in that of TCTAGTTGGTCACGGAGGTCACAGACGACGGGTA, 2.62; in that of CCTAGCGGGCCAATCTGGGTCACTCAAGGCTTGA, 3.83.
Same read-out and setting: in the case of GCAACGAGGGCAAGTTGATAGCAGAGTTTGATGG it was 2.75; in that of ATATGTAGGTTAAGGGTAATTCAGGTTGGTTCGC, 7.67.
On the same count and under the same terms, the figure for CAAACTAGGCCACGAAAGGTCAAAGTCGAATGAC is 7.17.
Consider CTCAAAAGGTCGTGCTCAGGTGAGTATACCAAAC, for which the PBM binding z-score worked out at 1.02.

The next assay deals with PPARg:RXRa IVT, anti-PPARg (NR concentration 270 nM, RXRa partner concentration 90 nM). The description is as above. Summed up: as §1
Sequence GCGACTGGGGCATCAGCAGGTTACGATAACTTAA had a PBM binding z-score of 3.19.
Still for that read-out and setting: the figure for GATACAGGGTCAAGACCAGAGTACGCGTATTGAT is 3.52.
The same measure, in the same setting: in the case of TCTTGTAGATCAGCAGGTAAAGAAAGCTGGCCAA it was 0.386; in that of GGATCGAGGGCAAGTTGATAGCAGAGTTTGATGG, 2.56; in that of ACTGACAGGTGAGTGAAGGTAACTCAGCTGGACG, 1.07.
In turn, CGTCCAGGGTCAGAGAGGTCAGTGAATGCCGAGT returned a PBM binding z-score of 2.32.
With TAGCCTAGGTCGTGCGGGCCAGTATAGTGTCGGC, the PBM binding z-score was found to be 0.425.
Turning to TCTGCTAGGTCAGTAGGTCAGCTAACGAGCTGCC, the PBM binding z-score was found to be 6.23.
CGAACTATGTCAGAACAGGACAGTGAAGGATGAT: the PBM binding z-score is 1.16.
Same read-out and setting: in the case of TGAATGAGGTTATAAGATCAGCGAACGTTGCAAA it was 2; in that of GCTTACGGGTCAAAGATTATAGCATGAATAGAAT, 3.76.
AGAACGAGGGCAAGCTGAGTTGATAGCAGAGTAG displayed a PBM binding z-score of 2.42.
Take CGAACGAGGGCATGAGTGGATAGCAAATGCCGAT: the PBM binding z-score was determined as 1.85.
On the same count and under the same terms, the figure for CTCGCAAGGTCGTGCTCAGGTGAGTATACCAAAC is 0.996.
Same read-out and setting: in the case of TAAGACAGGTGAAGGTAACTCAGGTACGCAGTCG it was 1.64; in that of TGATATAGGTAAAGGTGAAAGTCGAACGATATGA, 5.52.
The sequence ATCTCTAGGTAAAGATAGTTCACTGAATGCAAAT registered a PBM binding z-score of 1.64.
Still for that read-out and setting: the figure for CCGTACGGGTCACGAGGTTATAGCACGACGAGCG is 3.93; for CCTACTGGGCCAAAGGTCATTCATTCCAATGCTC it is 6.63.
On the same count and under the same terms, the figure for TGTCAAAGTTCAAAGGAAACGTAAGTATCCACAC is 3.75; for CTCGAAAGGTCGGTTGAGGTGAGAATACGGATAA it is 0.993.
Still for that read-out and setting: the figure for CCAGACAGGTGAAAGTTAACTCAGTCTGGTACGC is 1.56.
GATACAGGGTCAAGGCCAGACTACGCGTATTGAT came in with a PBM binding z-score of 3.83.
Same read-out and setting: the figure for CCAGACAGGTGAGAAGGTAACTGAGCCTCGATTA is 0.477.
Still for that read-out and setting: in the case of ATCGAAAGATCGACGAGGTGAGTATACACCGTTT it was 0.27; in that of CCTACTGGGCCATCAGGTCATTGACATCAACGTT, 5.02.
Still for that read-out and setting: in the case of GCGACTGGGGCAAAGCCGGTTACCATAAGGTTGG it was 2.75; in that of CCGACTGGGGCAGAACGGTTACCATACCATCCGG, 0.551; in that of ACTAGCAGGCCAAGTTTGGGTCACTCACACAAAG, 1.38.
Regarding GCGAGCAGGCCATTTGGGTCACTCAATGACGGGC, the PBM binding z-score came to 2.03.
The same measure, in the same setting: the figure for AATACAGGGTCACTAGGCCAGAATAGGTACGAAT is 5.78; for GCGACTGGGGCATCAGCAGTTTACCATAACTTAA it is 2.93.
Still for that read-out and setting: in the case of TCTGCTAGGTCAATGATGGTCAGCTAATCTGCTA it was 3.49; in that of TCTAGTTGGTCACGGAGGTCACAGACGACGGGTA, 4.51; in that of CCTAGCGGGCCAATCTGGGTCACTCAAGGCTTGA, 4.82.
The same measure, in the same setting: in the case of GCAACGAGGGCAAGTTGATAGCAGAGTTTGATGG it was 1.85; in that of ATATGTAGGTTAAGGGTAATTCAGGTTGGTTCGC, 7.16.
In turn, CAAACTAGGCCACGAAAGGTCAAAGTCGAATGAC returned a PBM binding z-score of 7.41.
Still for that read-out and setting: in the case of CTCAAAAGGTCGTGCTCAGGTGAGTATACCAAAC it was 2.03.
